# Results filed as inconclusive are left out. Activity calls are given as the source filed them. Unless noted, calls follow the shape of the dose curve; as a rule, active = well fitted curve in the direction sought with a large enough effect; inconclusive = small, poorly fitted or top-dose-only effect, or another doubt; inactive = no such curve, though single readings can be large; an effect the other way counts as inactive or inconclusive.
# How the values were obtained:
# [1] = molecular target: Lysosomal acid glucosylceramidase (Homo sapiens) (UniProt P04062); test: Glucocerebrosidase-p2 (AID 348; in the data active = potency below about 10 µM; also: potency is read from the fitted curve at half-maximal effect); details: purified GBA, blue fluorogenic substrate, 40 min
# How it was run: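 Normal human glucocerebrosidase (0.2 nM) with blue fluorogenic substrate (80 uM final) in citrate/phosphate pH 5.9 with 10mM sodium taurocholate, 0.01% tween-20; 40 min RT, NaOH/glycine stop; fluorescence Ex 365/Em 440; AC50 from a titration from 0.6 nM upwards.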
# [2] = AP1 Signaling Pathway (AID 357; active = well fitted curve in either direction with a large enough effect, not every such curve was filed as active;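 also: ME-180 reporter cells stimulated with EGF at its EC50 level; % is scaled to controls: 0 for no effect and ±100 for the full control effect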); details: ME-180 AP-1-bla reporter, EGF-induced, beta-lactamase ratio, 5 h; at 7.69 µM (top of the series) unless noted
# How it was run: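 First, ME-180 AP-1-bla cells were cultured overnight at 37 °C in low-serum Opti-MEM. Next, titrated compounds with EC50 EGF were incubated 5 hours. Finally, CCF4 was added for 2.5 hours and the 460/530 nm ratio recorded.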
# [3] = molecular target: Cytochrome P450 1A2 (Homo sapiens) (UniProt P05177); test: p450-cyp1a2 (AID 410; calls by dose curve; also: potency is read from the fitted curve at half-maximal effect;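 as to activity change, negative = inhibition: -100% = full effect of reference inhibitor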)
# How it was run: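 Luminescent demethylation readout: Luciferin-ME (100uM, equal to Km) turned over by 20nM CYP1A2 for 60 min at room temperature after NADPH regeneration addition, following 10 min compound preincubation. Normalization used 57 uM furafylline as full inhibition.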
# [4] = NFAT Signaling Pathway (AID 444; active = well fitted curve in either direction with a large enough effect, not every such curve was filed as active;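 also: carbachol stimulus at about its EC50 of 1 µM final; % is scaled to controls: 0 for no effect and ±100 for the full control effect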); details: Jurkat NFAT-bla M1, carbachol, beta-lactamase ratio, 5 h; at 7.69 µM (top of the series) unless noted
# How it was run: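 Jurkat cells with NFAT-driven β-lactamase reporter and co-expressed M1 receptor, stimulated with carbachol (final 1 uM, ~EC50), compound titration, 5 h at 37 °C. CCF4 loaded 1 h at RT; 460/530 nm ratio gave %activity and AC50.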
# [5] = Stat Signaling Pathway (AID 446; active = well fitted curve in either direction with a large enough effect, not every such curve was filed as active;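 also: ME-180 cervical cancer cells given 40 pM IL-6 alongside compound; SIE-controlled beta-lactamase reporter measured as 460/530 nm FRET emission ratio; % is scaled to controls: 0 for no effect and ±100 for the full control effect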); details: ME-180 (cervical carcinoma) SIE beta-lactamase reporter, IL-6 stimulated, 5 h; at 7.69 µM (top of the series) unless noted
# How it was run: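 FRET read-out (405 nm excitation, 460/530 nm emission) of a beta-lactamase reporter under a STAT-inducible element in ME-180 cervical carcinoma cells. Cells with compound receive 40 pM IL-6 for 5 h. Values are normalised to AC90 stimulation and AC90 JAK-inhibitor controls.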
# [6] = molecular target: Glucocorticoid receptor (Homo sapiens) (UniProt P04150); test: GR-GFP Redistribution (AID 450;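 active = compounds whose dose series gives a full or clear partial fitted curve of increased nuclear translocation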; also: potency is read from the fitted curve at half-maximal effect); details: U2OS GR-GFP nuclear translocation, laser cytometry, 2 h
# [7] = molecular target: Glucocorticoid receptor (Homo sapiens) (UniProt P04150); test: GR-EFC Redistribution (AID 451; calls by dose curve; also: potency is read from the fitted curve at half-maximal effect); details: CHO-K1 GR-EFC translocation, beta-gal luminescence, 2 h
# How it was run: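 CHO-K1 cells expressing nuclear EA and GR-ED fragments of b-gal; compounds titrated up to 46 uM final, 2 h at 37 C. GR nuclear translocation read as complemented b-gal luminescence after 1 h RT detection.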
# [8] = molecular target: Mitogen-activated protein kinase 10 (Mus musculus) (UniProt Q61831); test: JNK3 AlphaScreen Assay (AID 530; active = well fitted curve in either direction with a large enough effect, not every such curve was filed as active;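 also: kinase came from lysate of stimulated human HepG2 cells; signal reports phosphorylation of biotinylated GST-cJun 1-79 at Ser73 with 10 µM ATP; % is scaled to controls: 0 for no effect and ±100 for the full control effect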)
# How it was run: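 Activity was read by AlphaScreen after JNK3-containing HepG2 lysate (cytokine pre-activated) phosphorylated biotinylated GST-cJun with 10 uM ATP at room temperature. Phospho-Ser73 cJun antibody with Protein-A acceptor beads provided detection.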
# [9] = molecular target: 3',5'-cyclic-AMP phosphodiesterase 4B (Homo sapiens) (UniProt Q07343); test: qHTS Assay for Inhibitors of PDE-IV (AID 607; active = well fitted activation curve with a large enough effect in the main read-out, with a control signal flat, not every such curve was filed as active; also: % of control where 0% means no effect)
# How it was run: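 Cell-based read-out of cAMP via a modified cyclic nucleotide-gated channel and membrane potential dye (535/590 nm) in HEK293 cells expressing PDE4 endogenously. Compounds tested up to 22.9 uM final; 100 uM RO 20-1724 reference.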
# [10] = molecular target: Cytochrome P450 2C9 (Homo sapiens) (UniProt P11712); test: qHTS Assay for Inhibitors and Substrates of Cytochrome P450 2C9 (AID 883); also: nearly all actives have a fitted effect of over 60% in size; also: potency is read from the fitted curve at half-maximal effect
# How it was run: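 Signal: luciferase luminescence reporting luciferin produced by CYP2C9. Conditions: 10nM enzyme, Luciferin-H 100uM at KM, 25mM KPO4, 37C, 60 min NADPH-driven reaction. Reference: 57uM sulphaphenazole as 100% inhibition.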
# [11] = molecular target: Cytochrome P450 3A4 (Homo sapiens) (UniProt P08684); test: qHTS Assay for Activators of Cytochrome P450 3A4 (AID 885); also: nearly all actives have a fitted effect of over 65% in size
# How it was run: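 Luminescent readout of luciferin formed from 25 uM Luciferin-PPXE (KM level) by 20 nM CYP3A4 in 200 mM KPO4, with 60 min NADPH-driven reaction at room temperature after 10 min compound exposure. Ketoconazole (57 uM) defined 100% inhibition.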
# [12] = Confirmation and Secondary Assay for Modulators of Hemoglobin Beta Chain Splicing at IVS2 654 locus (AID 910);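 also: HeLa cells stably carrying EGFP split by mutant beta-globin IVS2-654 intron; % of control where 0% means no effect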
# How it was run: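 HeLa cells stably expressing EGFP interrupted by β-globin IVS2-654 intron, seeded overnight in Opti-MEM/2% FCS, then treated 2 days at 37 °C. Restored splicing read as total peak GFP intensity per well by laser scanning cytometry (488 nm excitation, 500–520 nm emission); 500 nM antisense PNA as control.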
# [13] = Confirmation and Secondary Assay for Modulators of Hemoglobin Beta Chain Splicing at IVS2 705 locus (AID 930);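 also: HeLa cells stably expressing the EGFP-705 splicing reporter; GFP fluorescence per well restored by corrected splicing of the IVS2-705 intron in EGFP; % of control where 0% means no effect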
# How it was run: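 Fluorescence gain (488 nm laser, 500-520 nm PMT) reflects restored correct splicing of a mutant IVS2-705 intron inside EGFP in stably transfected HeLa cells after 2-day compound treatment.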
# [14] = qHTS Assay for Lipid Storage Modulators (AID 1519; calls by dose curve); details: Drosophila S3 cells, BODIPY lipid droplet/cell ratio, laser cytometry, cells loaded with oleic acid; for activity change, negative = inhibition: at 57.5 µM (top of the series)
# How it was run: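 Cells seeded at 5,000 per well were treated with compounds over a concentration series and loaded with oleic acid (400 uM, as added). Lipid droplet fluorescence (488 nm excitation, 500-530 nm channel) was read by laser-scanning cytometry and normalized to 20 uM Triacsin C.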
# [15] = molecular target: Ubiquitin carboxyl-terminal hydrolase 1 (Homo sapiens) (UniProt O94782); test: Inhibitors of USP1/UAF1: Pilot qHTS (AID 504865);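 also: rhodamine fluorescence freed from ubiquitin-rhodamine substrate followed over time; top concentration of the series differs between compounds; % is scaled to controls: 0 for no effect and ±100 for the full control effect; nearly all actives have a fitted effect of over 35% in size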
# How it was run: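 Deubiquitinase activity followed as kinetic rhodamine fluorescence release from 150 nM Ub-Rho. 1 nM USP1/UAF1 with compound, after 15 min room-temperature preincubation, in HEPES pH 7.8 buffer containing TCEP, EDTA, BSA and Tween-20.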
# [16] = Primary qHTS for small molecule stabilizers of the endoplasmic reticulum resident proteome: Secreted ER Calcium Modulated Protein (SERCaMP) assay (AID 1508630); also: % is scaled to controls: 0 for no effect and ±100 for the full control effect
# How it was run: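 The SH-SY5Y reporter protocol was run at 3 concentrations up to 38.3 uM (primary) or 11 concentrations (follow-up): 16 h compound, 100 nM thapsigargin for 4 h, then extracellular luciferase luminescence.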
# [17] = molecular target: Cytochrome P450 3A4 (Homo sapiens) (UniProt P08684); test: qHTS Assay for Inhibitors and Substrates of Cytochrome P450 3A4 (AID 884); also: potency is read from the fitted curve at half-maximal effect; nearly all actives have a fitted effect of over 50% in size
# How it was run: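 Luminescent readout of luciferin produced by CYP3A4 (20 nM) dealkylation of Luciferin-PPXE, 25 uM (its KM). NADPH-driven reaction ran 60 min at RT after 10 min compound preincubation; data scaled to 57 uM ketoconazole as 100% inhibition.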
# [18] = molecular target: Cytochrome P450 2C19 (Homo sapiens) (UniProt P33261); test: qHTS Assay for Inhibitors and Substrates of Cytochrome P450 2C19 (AID 899); also: potency is read from the fitted curve at half-maximal effect; nearly all actives have a fitted effect of over 60% in size
# How it was run: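 Signal comes from luciferase acting on luciferin released by CYP2C19-mediated hydroxylation of Luciferin-H EGE, 10uM (KM). Assay mix: 5nM enzyme, 50mM KPO4; 60 min at 37C with NADPH regeneration. Data normalized against 57uM ketoconazole.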
# [19] = molecular target: Dual specificity protein kinase CLK4 (Homo sapiens) (UniProt Q9HAZ1); test: qHTS Assay for Inhibitors of CDC-like Kinase 4 (ADP-FP Assay) (AID 1795);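 also: recombinant human CLK4 phosphorylating RS repeat peptide at 1 µM ATP; % is scaled to controls: 0 for no effect and ±100 for the full control effect; nearly all actives have a fitted effect of over 60% in size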
# How it was run: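 Kinase activity was measured as ADP production using Transcreener orange tracer (4 nM) and ADP antibody (1 ug/mL) fluorescence polarization, with ADP calculated from a calibration curve. The 1 h reaction contained 6.25 nM Clk4, 1 uM ATP and 100 uM RS peptide at pH 7.5 with Mg2+.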
# [20] = measured here: cell count channel max response
# [21] = measured here: lipid channel max response
# Sequence of Cytochrome P450 1A2 (Homo sapiens) (P05177 whole entry, looked up): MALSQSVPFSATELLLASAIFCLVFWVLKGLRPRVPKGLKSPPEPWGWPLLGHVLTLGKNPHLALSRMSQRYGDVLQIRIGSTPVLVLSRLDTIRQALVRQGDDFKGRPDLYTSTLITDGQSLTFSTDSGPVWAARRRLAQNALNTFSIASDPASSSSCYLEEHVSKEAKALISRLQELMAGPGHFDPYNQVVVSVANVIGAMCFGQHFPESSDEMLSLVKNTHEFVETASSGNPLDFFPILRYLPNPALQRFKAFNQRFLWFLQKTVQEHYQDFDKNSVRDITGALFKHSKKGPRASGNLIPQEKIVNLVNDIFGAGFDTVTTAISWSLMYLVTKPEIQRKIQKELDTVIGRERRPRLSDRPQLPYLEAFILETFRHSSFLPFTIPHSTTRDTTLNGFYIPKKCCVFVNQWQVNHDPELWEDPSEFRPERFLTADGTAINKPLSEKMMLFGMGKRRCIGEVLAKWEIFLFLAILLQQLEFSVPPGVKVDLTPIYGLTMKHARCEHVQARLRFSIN
# Sequence of Glucocorticoid receptor (Homo sapiens) (P04150 whole entry, looked up, the tested form may be a part): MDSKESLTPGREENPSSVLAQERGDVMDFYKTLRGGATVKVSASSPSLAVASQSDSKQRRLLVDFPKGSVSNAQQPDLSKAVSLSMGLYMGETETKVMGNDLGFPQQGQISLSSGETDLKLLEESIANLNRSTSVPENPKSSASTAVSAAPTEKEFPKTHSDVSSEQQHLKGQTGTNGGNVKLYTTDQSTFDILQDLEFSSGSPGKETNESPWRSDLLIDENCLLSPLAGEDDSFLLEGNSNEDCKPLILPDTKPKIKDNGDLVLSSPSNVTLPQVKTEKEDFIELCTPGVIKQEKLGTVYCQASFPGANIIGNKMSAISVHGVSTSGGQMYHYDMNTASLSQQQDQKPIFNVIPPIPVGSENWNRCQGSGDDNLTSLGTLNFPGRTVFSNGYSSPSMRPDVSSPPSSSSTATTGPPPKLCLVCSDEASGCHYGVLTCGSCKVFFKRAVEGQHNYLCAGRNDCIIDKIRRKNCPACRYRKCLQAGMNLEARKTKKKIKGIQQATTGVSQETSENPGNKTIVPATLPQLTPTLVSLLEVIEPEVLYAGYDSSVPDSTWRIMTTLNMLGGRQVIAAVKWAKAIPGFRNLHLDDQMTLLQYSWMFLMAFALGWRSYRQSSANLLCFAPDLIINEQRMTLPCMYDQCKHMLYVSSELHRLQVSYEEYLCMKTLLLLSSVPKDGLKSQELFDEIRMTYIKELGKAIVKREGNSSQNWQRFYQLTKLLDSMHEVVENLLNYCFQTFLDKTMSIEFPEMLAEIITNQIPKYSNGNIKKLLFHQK
# Sequence of Cytochrome P450 3A4 (Homo sapiens) (P08684 whole entry, looked up): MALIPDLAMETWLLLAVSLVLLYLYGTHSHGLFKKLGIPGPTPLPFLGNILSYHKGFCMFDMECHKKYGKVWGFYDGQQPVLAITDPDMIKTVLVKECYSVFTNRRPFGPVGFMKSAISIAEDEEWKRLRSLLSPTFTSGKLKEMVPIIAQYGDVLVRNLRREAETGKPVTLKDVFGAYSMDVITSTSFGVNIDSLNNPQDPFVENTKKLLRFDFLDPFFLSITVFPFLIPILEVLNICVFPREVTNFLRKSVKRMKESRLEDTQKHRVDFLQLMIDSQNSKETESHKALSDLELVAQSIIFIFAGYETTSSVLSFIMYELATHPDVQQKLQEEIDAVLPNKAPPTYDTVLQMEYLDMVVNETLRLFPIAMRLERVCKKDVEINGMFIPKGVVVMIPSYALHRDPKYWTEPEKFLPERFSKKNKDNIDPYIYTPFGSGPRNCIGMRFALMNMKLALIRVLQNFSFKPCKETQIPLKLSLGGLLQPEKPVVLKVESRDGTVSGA
# Sequence of Ubiquitin carboxyl-terminal hydrolase 1 (Homo sapiens) (O94782 whole entry, looked up): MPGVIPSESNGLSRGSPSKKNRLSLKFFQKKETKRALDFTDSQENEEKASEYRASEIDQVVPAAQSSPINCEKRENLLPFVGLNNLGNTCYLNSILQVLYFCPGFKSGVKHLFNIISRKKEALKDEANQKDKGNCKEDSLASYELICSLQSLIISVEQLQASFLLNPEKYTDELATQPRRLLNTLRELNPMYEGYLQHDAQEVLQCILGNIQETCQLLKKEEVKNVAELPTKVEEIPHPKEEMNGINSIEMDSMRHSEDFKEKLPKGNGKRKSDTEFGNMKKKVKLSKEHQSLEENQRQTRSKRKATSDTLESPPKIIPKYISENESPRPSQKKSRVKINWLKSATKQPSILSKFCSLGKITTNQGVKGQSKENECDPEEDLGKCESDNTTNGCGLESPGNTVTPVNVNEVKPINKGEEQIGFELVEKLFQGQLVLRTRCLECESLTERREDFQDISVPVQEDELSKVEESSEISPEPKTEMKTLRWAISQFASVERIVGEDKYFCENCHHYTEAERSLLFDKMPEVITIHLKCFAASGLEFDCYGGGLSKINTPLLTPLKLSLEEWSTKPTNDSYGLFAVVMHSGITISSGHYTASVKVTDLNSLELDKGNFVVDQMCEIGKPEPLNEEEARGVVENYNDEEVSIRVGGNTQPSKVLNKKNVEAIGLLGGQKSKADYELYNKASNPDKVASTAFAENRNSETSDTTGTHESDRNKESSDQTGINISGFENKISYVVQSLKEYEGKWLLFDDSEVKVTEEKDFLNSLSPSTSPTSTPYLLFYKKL
# Sequence of Lysosomal acid glucosylceramidase (Homo sapiens) (P04062 whole entry, looked up): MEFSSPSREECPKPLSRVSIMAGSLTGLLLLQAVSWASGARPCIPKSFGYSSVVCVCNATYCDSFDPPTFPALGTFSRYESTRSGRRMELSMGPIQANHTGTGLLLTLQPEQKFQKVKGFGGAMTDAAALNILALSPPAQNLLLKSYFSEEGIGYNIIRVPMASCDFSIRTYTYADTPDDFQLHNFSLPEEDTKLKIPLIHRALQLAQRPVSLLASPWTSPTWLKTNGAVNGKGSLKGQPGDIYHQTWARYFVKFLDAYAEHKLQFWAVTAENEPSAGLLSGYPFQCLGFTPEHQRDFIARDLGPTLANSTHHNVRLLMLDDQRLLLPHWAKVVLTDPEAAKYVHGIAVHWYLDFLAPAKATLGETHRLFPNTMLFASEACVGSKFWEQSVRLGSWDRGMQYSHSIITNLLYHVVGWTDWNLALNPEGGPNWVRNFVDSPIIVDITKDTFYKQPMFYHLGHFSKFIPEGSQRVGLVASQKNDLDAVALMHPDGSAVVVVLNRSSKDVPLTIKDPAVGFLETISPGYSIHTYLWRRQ
# Sequence of 3',5'-cyclic-AMP phosphodiesterase 4B (Homo sapiens) (Q07343 whole entry, looked up): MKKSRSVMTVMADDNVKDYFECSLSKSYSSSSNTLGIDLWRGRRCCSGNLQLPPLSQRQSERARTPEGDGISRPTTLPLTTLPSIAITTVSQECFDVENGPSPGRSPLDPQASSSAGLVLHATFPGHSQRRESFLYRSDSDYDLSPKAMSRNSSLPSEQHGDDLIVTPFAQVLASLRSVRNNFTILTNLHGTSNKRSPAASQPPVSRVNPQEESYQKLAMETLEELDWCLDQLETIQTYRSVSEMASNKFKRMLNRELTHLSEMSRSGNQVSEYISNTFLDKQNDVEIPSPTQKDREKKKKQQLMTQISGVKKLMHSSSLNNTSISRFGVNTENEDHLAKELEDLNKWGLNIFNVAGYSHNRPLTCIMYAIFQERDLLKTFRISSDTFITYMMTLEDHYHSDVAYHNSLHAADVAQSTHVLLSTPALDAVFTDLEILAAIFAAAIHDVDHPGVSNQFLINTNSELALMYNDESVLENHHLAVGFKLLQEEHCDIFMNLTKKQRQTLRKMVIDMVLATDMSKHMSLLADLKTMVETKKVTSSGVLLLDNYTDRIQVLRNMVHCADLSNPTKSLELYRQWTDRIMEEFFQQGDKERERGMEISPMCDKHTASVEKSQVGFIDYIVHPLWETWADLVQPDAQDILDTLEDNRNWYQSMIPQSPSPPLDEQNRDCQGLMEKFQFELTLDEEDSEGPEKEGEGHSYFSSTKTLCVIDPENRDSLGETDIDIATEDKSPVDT
# Sequence of Cytochrome P450 2C9 (Homo sapiens) (P11712 whole entry, looked up): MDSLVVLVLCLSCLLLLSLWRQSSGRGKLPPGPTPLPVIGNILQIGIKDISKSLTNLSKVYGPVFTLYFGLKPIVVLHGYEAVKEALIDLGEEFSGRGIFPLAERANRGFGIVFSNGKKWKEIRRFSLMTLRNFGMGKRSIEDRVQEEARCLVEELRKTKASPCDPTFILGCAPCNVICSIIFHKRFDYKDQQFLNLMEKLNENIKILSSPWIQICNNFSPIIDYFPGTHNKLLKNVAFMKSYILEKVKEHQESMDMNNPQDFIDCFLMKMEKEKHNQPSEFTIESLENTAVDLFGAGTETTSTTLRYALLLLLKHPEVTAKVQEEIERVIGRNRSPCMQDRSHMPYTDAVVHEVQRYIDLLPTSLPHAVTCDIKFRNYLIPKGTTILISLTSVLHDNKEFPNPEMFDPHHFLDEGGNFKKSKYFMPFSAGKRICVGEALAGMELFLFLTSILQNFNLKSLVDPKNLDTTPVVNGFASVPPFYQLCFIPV
# Sequence of Cytochrome P450 2C19 (Homo sapiens) (P33261 whole entry, looked up): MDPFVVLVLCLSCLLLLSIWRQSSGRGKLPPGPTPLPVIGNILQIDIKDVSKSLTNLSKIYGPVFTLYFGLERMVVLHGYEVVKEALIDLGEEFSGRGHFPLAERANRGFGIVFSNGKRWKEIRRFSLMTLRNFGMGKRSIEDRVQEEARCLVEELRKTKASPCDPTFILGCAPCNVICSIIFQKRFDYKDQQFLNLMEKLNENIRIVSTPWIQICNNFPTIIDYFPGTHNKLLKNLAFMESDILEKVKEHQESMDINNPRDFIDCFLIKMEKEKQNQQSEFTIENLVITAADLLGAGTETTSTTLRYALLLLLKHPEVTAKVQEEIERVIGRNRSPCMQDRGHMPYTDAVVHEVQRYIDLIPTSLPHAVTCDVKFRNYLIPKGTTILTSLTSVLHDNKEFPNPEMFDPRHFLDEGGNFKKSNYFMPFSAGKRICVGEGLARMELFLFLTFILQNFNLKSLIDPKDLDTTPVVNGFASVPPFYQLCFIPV
structure (smiles),measurement,setting,value
CN(C)c1ccnc(-c2cccc(NS(C)(=O)=O)c2)n1,Potency,[1],> 11.4 µM (inactive)
same,"activity change, negative = inhibition",[2],-6.35% (inactive)
same,Potency,[3],1.58 µM (active)
same,"activity change, negative = inhibition",[4],0.933% (inactive)
same,"activity, negative = inhibition",[5],3.11% (inactive)
same,Potency,[6],> 46 µM (inactive)
same,Potency,[7],> 46 µM (inactive)
same,outcome,[8],inactive
same,Potency,[9],inactive
same,"activity change, negative = inhibition",[10],2.49% [at 2.29 µM] (inactive)
same,Potency,[11],inactive
same,outcome,[12],inactive
same,outcome,[13],inactive
same,"activity change, negative = inhibition",[14],11.6% (inactive)
same,max response,[14]; [20],7.48%
same,max response,[14]; [21],20%
same,Potency,[15],inactive
same,Potency,[16],inactive
CS(=O)(=O)Nc1cccc(-c2cncnc2NCc2cccs2)c1,Potency,[1],> 11.4 µM (inactive)
same,"activity change, negative = inhibition",[2],5.06% (inactive)
same,Potency,[3],15.8 µM (active)
same,"activity change, negative = inhibition",[4],2.17% (inactive)
same,"activity, negative = inhibition",[5],12.4% (inactive)
same,Potency,[6],> 46 µM (inactive)
same,Potency,[7],> 46 µM (inactive)
same,outcome,[8],inactive
same,Potency,[9],inactive
same,Potency,[10],0.126 µM (active)
same,Potency,[17],0.398 µM (active)
same,Potency,[11],inactive
same,outcome,[12],inactive
same,outcome,[13],inactive
same,"activity change, negative = inhibition",[14],4.63% (inactive)
same,max response,[14]; [20],8.3%
same,max response,[14]; [21],16.7%
same,Potency,[15],inactive
same,Potency,[16],inactive
CN1CCN(c2ncnc3ccc(-c4ccc(C(=O)N(C)C)cc4)cc23)CC1,Potency,[1],> 11.4 µM (inactive)
same,"activity change, negative = inhibition",[2],-10.8% (inactive)
same,Potency,[3],inactive
same,"activity change, negative = inhibition",[4],1.97% (inactive)
same,"activity, negative = inhibition",[5],-6.95% (inactive)
same,Potency,[6],> 46 µM (inactive)
same,Potency,[7],> 46 µM (inactive)
same,outcome,[8],inactive
same,Potency,[9],inactive
same,Potency,[11],inactive
same,"activity change, negative = inhibition",[14],2.73% (inactive)
same,max response,[14]; [20],23.5%
same,max response,[14]; [21],25.5%
same,Potency,[15],inactive
same,Potency,[16],inactive
c1cncc(CNc2ncncc2-c2ccc3c(c2)OCO3)c1,Potency,[1],> 11.4 µM (inactive)
same,"activity change, negative = inhibition",[2],-3.33% (inactive)
same,Potency,[3],0.398 µM (active)
same,"activity change, negative = inhibition",[4],6.22% (inactive)
same,"activity, negative = inhibition",[5],0.562% (inactive)
same,Potency,[6],> 46 µM (inactive)
same,Potency,[7],> 46 µM (inactive)
same,outcome,[8],inactive
same,Potency,[9],inactive
same,Potency,[17],0.398 µM (active)
same,Potency,[11],inactive
same,Potency,[18],0.199 µM (active)
same,outcome,[12],inactive
same,outcome,[13],inactive
same,"activity change, negative = inhibition",[14],8.63% (inactive)
same,max response,[14]; [20],10.5%
same,max response,[14]; [21],22.7%
same,Potency,[15],inactive
same,Potency,[16],inactive
COc1ccc(CNc2cc(-c3cccc(C#N)c3)ncn2)c(OC)c1,Potency,[1],> 11.4 µM (inactive)
same,"activity change, negative = inhibition",[2],-14.7% (inactive)
same,"activity, negative = inhibition",[5],-2.42% (inactive)
same,Potency,[6],> 46 µM (inactive)
same,Potency,[7],> 46 µM (inactive)
same,"activity change, negative = inhibition",[14],7.91% (inactive)
same,max response,[14]; [20],18.5%
same,max response,[14]; [21],23.9%
same,Potency,[19],inactive
same,Potency,[15],inactive
same,Potency,[16],inactive

# — PubChem BioAssay (NCATS)
